Data published in PubChem BioAssay.
Calls of active or inactive are those of the source.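 The calls were made as follows, unless noted: active = inhibition at or above 50% at 10 µM; inactive = inhibition below 50%.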

Experiments:
[1] = inhibitors of TNFa-induced NFkB p65 translocation, primary screen, imaging, HUVEC, MLSMR starter and 10KST1 sets (AID 438;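 active = inhibition above 20% together with a positive visual image hit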;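 also: compound added about 3h40 before a 20 min TNFalpha stimulation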;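 as to inhibition: signal is the nuclear over cytoplasmic p65 intensity ratio per well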); conditions: HUVEC TNFa-induced p65 nuclear translocation; cell count: measured here: nuclei count (cytotoxicity indicator), at 2.08 µM; inhibition: at 2 µM, stronger effect = higher value, 0% TNFa-plus-vehicle, 100% no-TNFa wells
[2] = reduction of polyQ htt aggregates in cells – imaging, exon1htt(103Q)mCFP cells, high-content imaging, primary screen (AID 483;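 active = visual image review flags a hit and inhibition of aggregation exceeds 20%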;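 also: compound exposure lasted 3 days before fixation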;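 as to nuclei count: percent of the per-plate median nuclei count of sample wells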); conditions: exon1htt(103Q)mCFP cell line, aggregate imaging, at 2 µM; inhibition of aggregation: stronger effect = higher value; nuclei count: measured here: cell count, toxicity
[3] = endothelial E-selectin expression blockers – imaging, HUVEC, immunofluorescence, MLSMR starter and 10KST1 sets, primary screen (AID 487;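 active = visually confirmed hit in the image check and inhibition above 20%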;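 as to inhibition: signal is fraction of cell area covered by stained E-selectin grains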;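 as to nuclei count: 100% = median nuclei count of all wells on the same plate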); conditions: HUVEC TNFalpha-induced E-selectin immunofluorescence imaging, at 2 µM; inhibition: stronger effect = higher value; nuclei count: measured here: cell number, toxicity
[4] = molecular target: Voltage-gated potassium channel subunit beta-2 (Rattus norvegicus) (UniProt P62483); experiment: inhibitors of rat Kvbeta2 reductase activity – biochemical, NADPH fluorescence, primary screen (AID 622;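 active = fluorescence slope higher than the sample average by over 3 SD, cut at about -0.22 in these data, passing the limit was not always enough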;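 also: slope of raw intensity against log time taken from 70 to 1610 s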); conditions: recombinant KvBeta, 4-cyanobenzaldehyde reduction, at 10 µM, stronger effect = higher value
[5] = molecular target: Voltage-gated potassium channel subunit beta-2 (Rattus norvegicus) (UniProt P62483); experiment: enhancers of rat Kvbeta2 NADPH turnover – biochemical, NADPH fluorescence, primary screen (AID 623;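 active = NADPH fluorescence slope more negative than the mean of all samples by about 3 SD, 99.7% confidence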;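 also: fluorescence intensity change per second fitted from 20 to 320 s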); conditions: Recombinant KvBeta, NADPH fluorescence decrease slope, 10 min; at 10 µM; stronger effect = lower value
[6] = molecular target: Alpha-2C adrenergic receptor (Homo sapiens) (UniProt P18825); experiment: compounds altering alpha2C-coupled GIRK flux – cell-based, HEK293 alpha2C/GIRK1/2, thallium flux, primary screen (AID 624;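 active = fluorescence slope after compound addition differing from the mean of all screened samples at 99.7% confidence, in either direction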;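 also: slope of fluorescence ratio to pre-addition baseline per second over 15 to 24 s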); conditions: thallium flux BTC fluorescence, at 10 µM, actives lie on both sides
[7] = blockers of RIG-like receptor reporter activation – cell-based, Sendai virus stimulus, luciferase, 10K MLSCN set, TLR/RLR signaling modifier project, primary screen (AID 602276); conditions: HEK293 RL24 IRF3 luciferase reporter, at 10 µM, stronger effect = higher value;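 also: firefly luciferase from ISG56 promoter only with Renilla not read in this screen; 0% = Sendai virus plus DMSO and 100% = medium plus DMSO without virus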
[8] = TLR3 IRF3 reporter activation blockers – cell-based, poly I:C stimulus, luciferase, 10K MLSCN set, primary screen (AID 602277;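 active = inhibition of the reporter signal at or above 50%; inactive = inhibition below 50%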); conditions: HEK293-TLR3 RL24 IRF3 luciferase reporter, at 10 µM, stronger effect = higher value

Voltage-gated potassium channel subunit beta-2 (Rattus norvegicus), sequence (P62483 whole entry, looked up): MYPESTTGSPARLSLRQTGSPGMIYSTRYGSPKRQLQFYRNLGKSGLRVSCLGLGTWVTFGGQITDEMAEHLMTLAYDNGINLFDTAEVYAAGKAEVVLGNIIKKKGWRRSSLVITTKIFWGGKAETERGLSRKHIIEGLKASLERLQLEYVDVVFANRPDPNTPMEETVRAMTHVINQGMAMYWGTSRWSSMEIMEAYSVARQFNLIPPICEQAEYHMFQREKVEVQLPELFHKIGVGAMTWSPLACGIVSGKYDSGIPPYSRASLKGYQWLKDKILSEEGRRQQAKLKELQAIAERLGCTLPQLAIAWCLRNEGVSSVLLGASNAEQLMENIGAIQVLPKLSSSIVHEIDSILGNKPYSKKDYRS
Alpha-2C adrenergic receptor (Homo sapiens), sequence (P18825 whole entry, looked up): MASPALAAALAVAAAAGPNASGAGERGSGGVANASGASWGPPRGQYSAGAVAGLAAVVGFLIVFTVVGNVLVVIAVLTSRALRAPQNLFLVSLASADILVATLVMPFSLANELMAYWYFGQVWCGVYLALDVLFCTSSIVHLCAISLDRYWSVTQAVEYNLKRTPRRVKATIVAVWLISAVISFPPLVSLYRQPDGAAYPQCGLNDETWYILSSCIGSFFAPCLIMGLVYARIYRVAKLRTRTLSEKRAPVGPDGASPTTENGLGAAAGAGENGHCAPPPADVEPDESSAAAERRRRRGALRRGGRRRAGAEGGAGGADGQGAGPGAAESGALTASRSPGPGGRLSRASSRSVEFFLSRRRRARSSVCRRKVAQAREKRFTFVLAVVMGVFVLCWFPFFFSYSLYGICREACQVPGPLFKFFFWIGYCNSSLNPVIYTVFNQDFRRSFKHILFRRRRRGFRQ

| SMILES | cell count [1] | inhibition [1] | inhibition of aggregation [2] | nuclei count [2] [%] | inhibition [3] | nuclei count [3] [%] | fluorescence slope [4] | NADPH fluorescence slope [5] | slope [6] | inhibition [7] | inhibition [8] |
| --- | --- | --- | --- | --- | --- | --- | --- | --- | --- | --- | --- |
| CN(c1ccccc1C(N)=O)S(=O)(=O)c1ccccc1 | 385 | -2.9% (inactive) | -21.8% (inactive) | 95.6 | -266% (inactive) | 108 | -0.355 (inactive) | 1.6e-05 (inactive) | 0.00547 (inactive) | 13% (inactive) | 22.7% (inactive) |
| c1ccc(Cn2nnnc2C(c2cccs2)N2CCSCC2)cc1 (stereo not drawn) | 482 | -10.4% (inactive) | -0.3% (inactive) | 110 | -56.7% (inactive) | 95.9 | -0.514 (inactive) | -6.4e-05 (inactive) | 0.00524 (inactive) | -6.43% (inactive) | 14.3% (inactive) |
| CCCCc1cc(=O)oc2cc(OCC(=O)N(CC)CC)c(Cl)cc12 | 586 | 0% (inactive) | -3.9% (inactive) | 102 | -56.9% (inactive) | 123 | -0.596 (inactive) | 7.2e-08 (inactive) | 0.00654 (inactive) | 12.5% (inactive) | 30.7% (inactive) |
| O=C(OCC#CCSc1nc2ccccc2s1)c1ccco1 | 639 | -19.8% (inactive) | -8.9% (inactive) | 116 | -28.5% (inactive) | 100 | -0.471 (inactive) | 2.6e-05 (inactive) | 0.00607 (inactive) | -14.4% (inactive) | -21.9% (inactive) |
| COc1ccc(C2CC(c3ccco3)n3ncnc3N2)cc1 (stereo not drawn) | 458 | 6% (inactive) | -19.3% (inactive) | 59.7 | -21.1% (inactive) | 96.4 | -0.4 (inactive) | -6.8e-05 (inactive) | 0.00517 (inactive) | 9.66% (inactive) | 39.2% (inactive) |
| CCCNC(=O)NC1C(NC(=O)NCCC)N(C)C(=O)N1C (stereo not drawn) | 551 | -0.3% (inactive) | -4.3% (inactive) | 98.1 | -60.1% (inactive) | 116 | -0.461 (inactive) | 2.5e-05 (inactive) | 0.00546 (inactive) | -0.304% (inactive) | 16.2% (inactive) |
| CCOC(=O)CN1C(=O)C2(OCCCO2)c2ccccc21 | 595 | -18.5% (inactive) | 3.3% (inactive) | 115 | -39.6% (inactive) | 96.5 | -0.454 (inactive) | -0.000151 (inactive) | 0.00617 (inactive) | 1.67% (inactive) | 18.4% (inactive) |
| CC(C)(C)n1nnnc1CN1CCN(C2CCCC2)CC1 | 798 | -8.1% (inactive) | 9.7% (inactive) | 136 | -52.3% (inactive) | 107 | -0.472 (inactive) | -4.3e-05 (inactive) | 0.00587 (inactive) | -0.428% (inactive) | 21.3% (inactive) |
| COc1ccc(CNC(=O)CN(C(=O)c2ccc(CN3CCOCC3)o2)C2CCCC2)cc1 | 449 | 5.5% (inactive) | -0.5% (inactive) | 98.3 | -94.6% (inactive) | 107 | -0.613 (inactive) | -4.4e-05 (inactive) | 0.00446 (inactive) | 17.1% (inactive) | 11.7% (inactive) |
| CCN(CC)C(=O)C1CCCN(c2ncnc3c2cnn3-c2ccc(Cl)cc2)C1 (stereo not drawn) | 745 | -5.2% (inactive) | 0.8% (inactive) | 103 | -21.1% (inactive) | 109 | -0.543 (inactive) | -1.7e-05 (inactive) | 0.00713 (inactive) | 10.8% (inactive) | 53.6% (active) |
| CCN1CCN(S(=O)(=O)Cc2ccccc2)CC1 | 426 | -2.4% (inactive) | 23.9% (inactive) | 32.2 | -78.4% (inactive) | 106 | -0.607 (inactive) | -2.9e-05 (inactive) | 0.00543 (inactive) | -13.3% (inactive) | -9.78% (inactive) |
| CCOC(=O)C1CCN(Cc2c(O)ccc3ccccc23)CC1 | 596 | -3% (inactive) | 3.7% (inactive) | 109 | -41.8% (inactive) | 124 | -0.5 (inactive) | -7.8e-05 (inactive) | 0.00484 (inactive) | 25.4% (inactive) | 33.8% (inactive) |
| CCOc1ccccc1C(=O)Nc1nnc(CC)s1 | 537 | -12% (inactive) | 12.2% (inactive) | 59.9 | -6.2% (inactive) | 88 | -0.428 (inactive) | -2.5e-05 (inactive) | 0.00564 (inactive) | -6.19% (inactive) | -13.4% (inactive) |
| CCOc1ccc(-c2c(C#N)c(N)nc3c2c(=O)n(C)c(=O)n3C)cc1OC | 702 | -1.1% (inactive) | 7.8% (inactive) | 108 | -7.5% (inactive) | 103 | -0.486 (inactive) | -5.7e-05 (inactive) | 0.00459 (inactive) | 14.3% (inactive) | 16.4% (inactive) |
| c1ccn2c(SCc3cn4ccsc4n3)nnc2c1 | 586 | -7.3% (inactive) | 19.5% (inactive) | 90.6 | -20.5% (inactive) | 111 | -0.544 (inactive) | 2.4e-05 (inactive) | 0.00536 (inactive) | -1.63% (inactive) | -34.1% (inactive) |
| COc1cccc(C2C3=C(N=C4SCC(=O)N42)c2ccccc2CC3)c1OC (stereo not drawn) | 680 | 1.6% (inactive) | -10.8% (inactive) | 107 | -15.3% (inactive) | 98.5 | -0.442 (inactive) | 4.1e-05 (inactive) | 0.00306 (inactive) | -0.493% (inactive) | 29.3% (inactive) |
| Cc1cc2nc(-c3ccco3)cc(C(F)(F)F)n2n1 | 903 | 3.5% (inactive) | -18.7% (inactive) | 104 | -56.6% (inactive) | 121 | -0.578 (inactive) | -1.8e-05 (inactive) | 0.00736 (inactive) | 10.1% (inactive) | 18.3% (inactive) |
| Cc1c(C(=O)OCC(C)C)[nH]c2c1C(=O)CC(c1ccco1)C2 (stereo not drawn) | 464 | 8.4% (inactive) | -226% (inactive) | 4 | -91.9% (inactive) | 96.5 | -0.492 (inactive) | -3.2e-07 (inactive) | 0.00635 (inactive) | 75.6% (active) | 76.5% (active) |
| CN(Cc1cccs1)C(=O)CCc1ccc(S(=O)(=O)N2CCOCC2)cc1 | 475 | 1% (inactive) | -10.3% (inactive) | 94 | -10.9% (inactive) | 114 | -0.466 (inactive) | -3.6e-05 (inactive) | 0.00394 (inactive) | -6.32% (inactive) | 14.6% (inactive) |
| CCC(=O)Nc1ccc(Cl)c(NC(=O)C(C)C)c1 | 410 | 0.3% (inactive) | -10.3% (inactive) | 105 | -111% (inactive) | 81.5 | -0.47 (inactive) | -3.3e-05 (inactive) | 0.00567 (inactive) | 5.28% (inactive) | 25.2% (inactive) |
| O=C(CN1CCN(Cc2ccccc2F)C1=O)NCc1cccnc1 | 674 | -9.2% (inactive) | 18.1% (inactive) | 93.5 | -69.2% (inactive) | 115 | -0.502 (inactive) | 2.9e-05 (inactive) | 0.00712 (inactive) | 7.76% (inactive) | 7.56% (inactive) |
| COc1cccc(NC(=O)N[C@@H](Cc2ccccc2)C(=O)O)c1 | 565 | -9.8% (inactive) | -6.9% (inactive) | 103 | -37% (inactive) | 100 | -0.591 (inactive) | -3.6e-05 (inactive) | 0.00635 (inactive) | 6.12% (inactive) | 15.1% (inactive) |
| COc1ccc(S(=O)(=O)N2CCOCC2)cc1C(=O)Nc1cc(C)on1 | 225 | 1.1% (inactive) | -3.3% (inactive) | 96.6 | 38.6% (inactive) | 76.9 | -0.436 (inactive) | -3.9e-05 (inactive) | 0.00355 (inactive) | -8.66% (inactive) | 12.5% (inactive) |
| CN(C)CC(C(=O)c1ccccc1)c1ccccc1 (stereo not drawn) | 460 | 2.4% (inactive) | -28% (inactive) | 13.4 | 20.2% (inactive) | 113 | -0.251 (inactive) | -1.2e-05 (inactive) | 0.0054 (inactive) | 11% (inactive) | 82.3% (active) |
| Cc1ccccc1N1C(N)=NC(N)=NC1(C)C | 635 | -9.8% (inactive) | 0.5% (inactive) | 103 | -6.8% (inactive) | 110 | -0.584 (inactive) | -1.3e-05 (inactive) | 0.00605 (inactive) | 4.23% (inactive) | 5.9% (inactive) |
| Brc1ccccc1-c1nc(-c2ccccc2)no1 | 428 | 2.3% (inactive) | -23% (inactive) | 94 | -25.4% (inactive) | 114 | -0.45 (inactive) | 2.8e-05 (inactive) | 0.00389 (inactive) | -15.5% (inactive) | -39.8% (inactive) |
| COc1ccc(-n2ccnc2SCC(=O)NCc2ccc3c(c2)OCO3)cc1 | 495 | 0.2% (inactive) | -17.1% (inactive) | 110 | -80% (inactive) | 123 | -0.596 (inactive) | -2.8e-06 (inactive) | 0.006 (inactive) | 11.9% (inactive) | 32.1% (inactive) |
| Cn1c(Cc2ccccc2)nnc1SCC(=O)c1ccc(Br)s1 | 180 | 0.4% (inactive) | 16.7% (inactive) | 94.8 | -8.9% (inactive) | 98.1 | -0.596 (inactive) | -1.4e-05 (inactive) | 0.00563 (inactive) | 6.15% (inactive) | 10.8% (inactive) |
